For twelve compounds, z-score and composite z-score results are on record in PubChem BioAssay.

Calls of active or inactive are those of the source.

Assay [1] in a line: optical density shifts of acrAB sulA E. coli – strain DRC41, OD650, 48 h, E. coli filamentation inducer project, primary screen (AID 1152).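 Further: E. coli MC1000 strain DRC41 lacking acrAB efflux pump and sulA.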 As to conditions: higher = more signal, called active from +8 up or from −8 down.
Assay [2] is described as follows: probe aLefty1 binding on compound microarray – biochemical, small-molecule microarray, 635/667 nm fluorescence, primary screen (AID 1153).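 Further: score merges spot fluorescence with signal-to-noise ratio from the scanned slide images.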 To be noted: higher = more signal.
A short description of assay [3]: plasmodial surface anion channel blockers, osmotic lysis – cell-based, P. falciparum Indochina, OD700, 1 h, primary screen (AID 1154). As to conditions: P. falciparum Indochina infected RBC osmotic lysis, higher = more signal, called active from +8 up or from −8 down.
A short description of assay [4]: plasmodial surface anion channel blockers, osmotic lysis – cell-based, P. falciparum Indochina, OD700, 2 h, primary screen (AID 1155).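 Further: lysis reports solute entry through the parasite surface anion channel PSAC.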 To be noted: P. falciparum Indochina infected erythrocytes, higher = more signal, called active from +8 up or from −8 down.
Assay [5] is described as follows: changes in parasitized red cell lysis, either direction – P. falciparum Indochina, OD700, 3 h, PSAC antagonist project, primary screen (AID 1156). To be noted: P. falciparum-infected erythrocytes, osmotic lysis, higher = more signal, called active from +8 up or from −8 down.
Assay [6] in a line: plasmodial surface anion channel blockers, osmotic lysis – cell-based, P. falciparum Indochina, OD700, 18 h, primary screen (AID 1157). As to conditions: P. falciparum Indochina infected erythrocytes, osmotic lysis OD700, 18 h; higher = more signal, called active from +8 up or from −8 down.
The nature of assay [7]: S6 kinase pathway phospho-S6 level changes – cell-based, A549, cytoblot, luminescence, serum-stimulated, primary screen (AID 1158).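 Further: serum-stimulated A549 lung adenocarcinoma cells; signal is phosphorylated S6 detected by cytoblot immunostaining with HRP secondary.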 As to conditions: 5 h, higher = more signal.
For assay [8], the target named is NADPH oxidase 2 (Homo sapiens) (UniProt P04839). Description: compounds shifting NOX2 Amplex Red fluorescence – cell-based, HEK293-NOX2, PMA-stimulated, NOX inhibitor project, primary screen (AID 1159). Further: test concentration not given here. As to conditions: 45 min, higher = more signal, called active from +8 up or from −8 down.
Assay [9] deals with NADPH oxidase 4 (Homo sapiens) (UniProt Q9NPH5). Description: compounds shifting NOX4 Amplex Red fluorescence – cell-based, HEK293-NOX4, tetracycline-induced, NOX inhibitor project, primary screen (AID 1160). As to conditions: HEK293-NOX4, Amplex Red H2O2 fluorescence, 45 min; higher = more signal, called active from +8 up or from −8 down.
Assay [10] deals with NADPH oxidase 5 (Homo sapiens) (UniProt Q96PH1). Description: compounds shifting NOX5 Amplex Red fluorescence – cell-based, HEK293-NOX5, NOX inhibitor project, primary screen (AID 1161). As to conditions: HEK293-NOX5, ionomycin, 45 min, higher = more signal.
NADPH oxidase 5 (Homo sapiens), sequence (Q96PH1 whole entry, looked up): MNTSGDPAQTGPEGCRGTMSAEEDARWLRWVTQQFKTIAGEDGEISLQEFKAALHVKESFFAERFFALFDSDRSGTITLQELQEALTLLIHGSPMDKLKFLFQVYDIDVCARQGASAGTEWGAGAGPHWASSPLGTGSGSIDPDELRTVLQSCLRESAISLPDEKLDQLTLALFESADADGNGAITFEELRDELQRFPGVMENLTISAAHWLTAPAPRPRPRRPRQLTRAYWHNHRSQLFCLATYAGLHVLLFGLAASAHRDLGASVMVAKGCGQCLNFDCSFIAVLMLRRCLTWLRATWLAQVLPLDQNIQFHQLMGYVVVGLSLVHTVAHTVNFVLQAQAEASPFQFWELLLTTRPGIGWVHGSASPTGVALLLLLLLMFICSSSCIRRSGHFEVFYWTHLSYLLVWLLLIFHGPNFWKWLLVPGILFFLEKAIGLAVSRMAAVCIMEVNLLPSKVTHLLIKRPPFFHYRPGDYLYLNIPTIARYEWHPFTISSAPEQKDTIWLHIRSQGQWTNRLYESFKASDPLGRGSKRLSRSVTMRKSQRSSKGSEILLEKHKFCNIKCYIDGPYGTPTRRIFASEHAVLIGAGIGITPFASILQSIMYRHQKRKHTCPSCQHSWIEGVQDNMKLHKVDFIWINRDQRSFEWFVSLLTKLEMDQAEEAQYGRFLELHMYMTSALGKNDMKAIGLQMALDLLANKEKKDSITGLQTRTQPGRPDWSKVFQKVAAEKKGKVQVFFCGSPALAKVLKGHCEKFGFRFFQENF

NADPH oxidase 2 (Homo sapiens), sequence (P04839 whole entry, looked up): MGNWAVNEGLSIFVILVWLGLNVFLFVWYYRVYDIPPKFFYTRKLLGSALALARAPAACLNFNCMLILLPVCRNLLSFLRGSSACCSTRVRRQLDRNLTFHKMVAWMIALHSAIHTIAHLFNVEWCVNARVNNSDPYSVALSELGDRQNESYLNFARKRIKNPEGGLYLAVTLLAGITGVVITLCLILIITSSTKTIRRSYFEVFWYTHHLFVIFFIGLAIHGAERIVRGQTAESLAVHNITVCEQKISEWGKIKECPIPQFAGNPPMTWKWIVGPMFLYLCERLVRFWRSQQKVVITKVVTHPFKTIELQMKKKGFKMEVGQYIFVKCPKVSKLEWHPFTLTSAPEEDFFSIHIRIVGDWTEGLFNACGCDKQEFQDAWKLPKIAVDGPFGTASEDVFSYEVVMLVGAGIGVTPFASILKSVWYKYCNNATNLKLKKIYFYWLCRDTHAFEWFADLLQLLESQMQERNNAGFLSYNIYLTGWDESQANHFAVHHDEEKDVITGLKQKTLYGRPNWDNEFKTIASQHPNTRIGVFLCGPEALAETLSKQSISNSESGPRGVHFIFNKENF
NADPH oxidase 4 (Homo sapiens), sequence (Q9NPH5 whole entry, looked up): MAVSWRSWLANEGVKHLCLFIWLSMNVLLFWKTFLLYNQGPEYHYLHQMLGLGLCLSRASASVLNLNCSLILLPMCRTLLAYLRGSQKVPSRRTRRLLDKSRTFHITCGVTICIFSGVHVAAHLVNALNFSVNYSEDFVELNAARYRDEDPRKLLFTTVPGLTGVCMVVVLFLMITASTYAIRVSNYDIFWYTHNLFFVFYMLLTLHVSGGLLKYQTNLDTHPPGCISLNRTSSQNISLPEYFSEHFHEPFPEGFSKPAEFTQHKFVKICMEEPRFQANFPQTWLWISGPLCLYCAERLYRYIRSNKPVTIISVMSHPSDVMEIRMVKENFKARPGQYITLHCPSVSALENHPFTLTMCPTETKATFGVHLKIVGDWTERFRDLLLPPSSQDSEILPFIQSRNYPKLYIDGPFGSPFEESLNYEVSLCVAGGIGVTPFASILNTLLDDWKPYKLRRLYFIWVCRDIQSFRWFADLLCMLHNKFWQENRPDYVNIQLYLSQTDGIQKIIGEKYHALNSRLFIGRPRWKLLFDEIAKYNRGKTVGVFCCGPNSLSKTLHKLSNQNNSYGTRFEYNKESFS

Take `COC(=O)[C@@]1(Cc2ccc(F)cc2)[C@H]2c3cc(C(=O)N4CCCC4)n(CCc4ccc(O)c(O)c4)c3C[C@H]2CN1C(=O)c1ccccc1`: the z-score in assay [1] is -1.04 (inactive); in [3] it was 2.9 (inactive); in assay [4], 0.5 (inactive); in [5] it was 0.718 (inactive); in [6], 0.936 (inactive); in assay [7] it was -0.243. Also, the z-score in assay [8] is -4.14 (inactive); in assay [9] it was -7.52 (inactive); in assay [10] it was -6.63. In addition, the composite z-score in assay [2] amounted to 1.09.
On to `Cc1ccc(S[C@]2(C(=O)NCC(F)(F)F)CC(=O)N(C3CCCCC3)[C@@H]2c2ccc(CO)cc2I)cc1`, for which the z-score in assay [1] is 0.439 (inactive); in [3] it was 4.35 (inactive); in assay [4], 1.29 (inactive); in assay [5], -0.178 (inactive); in [6] it was 0.524 (inactive); in assay [7], -0.283. For the same compound, the z-score is 1.04 (inactive) in assay [8], 0.661 (inactive) in assay [9] and 2.07 in assay [10]. In assay [2], the composite z-score is -0.0879.
In the case of `CC1CC/C=C\[C@H]2OC34C=CCN(C(C)C)C(=O)[C@H]3N(CCCCCCO)C(=O)[C@@H]4C2C(=O)O1` (stereo not given in full), the z-score was 3.07 (inactive) in [1]; 0.719 (inactive) in assay [3]; 0.259 (inactive) in assay [4]; -0.987 (inactive) in assay [5]; -0.751 (inactive) in assay [6]; 1.26 in assay [7]. Also, the figures for the z-score in [8], in [9] and in [10] were 0.882 (inactive), 0.119 (inactive) and 2.1, respectively. The composite z-score in assay [2] was -0.45.
Regarding `COCCOC(=O)N1C(=O)[C@@]2(c3cc(C#CC4=CCCCC4)ccc31)[C@H](c1ccc(OCCO)cc1)N1[C@H](c3ccccc3)[C@H](c3ccccc3)OC(=O)[C@H]1[C@@H]2C(=O)N1CCN(c2ncccn2)CC1`, the z-score was 0.887 (inactive) in assay [1]; 3.35 (inactive) in assay [3]; 1.73 (inactive) in assay [4]; -0.146 (inactive) in assay [5]; 0.799 (inactive) in [6]; 0.829 in [7]. Further, the z-score in assay [8] was 0.825 (inactive); in assay [9], -0.623 (inactive); in assay [10] it was 1.03. Further, in assay [2], the composite z-score stood at 0.121.
`COC(=O)[C@@]1(Cc2ccccc2)[C@H]2c3cc(C(=O)N(C)C)n(CCN4CNCC4=O)c3C[C@H]2CN1C(=O)c1ccccc1`: the z-score was -0.65 (inactive) in assay [1]; 0.274 (inactive) in assay [3]; 0.759 (inactive) in [4]; 0.307 (inactive) in assay [5]; 0.789 (inactive) in [6]; -0.646 in assay [7]. Besides, the values for the z-score in assay [8], in assay [9] and in [10] were 0.61 (inactive), 0.554 (inactive) and 0.0884, respectively. The compound also gave a composite z-score in [2] of 0.673.
As to `O=C1O[C@H](c2ccccc2)[C@H](c2ccccc2)N2[C@H]1[C@@H](C(=O)Nc1nc3ccccc3s1)[C@]1(C(=O)Nc3ccccc31)[C@H]2c1ccc(OCCO)cc1`, the z-score in [1] is -0.222 (inactive); in assay [3], 3.55 (inactive); in assay [4], 2.95 (inactive); in assay [5], 0.458 (inactive); in [6], 2.31 (inactive); in [7], -0.357. For the same compound, the z-score is 0.499 (inactive) in assay [8], 0.4 (inactive) in assay [9] and 0.992 in assay [10]. Besides, the composite z-score in assay [2] is -0.0099.
Turning to `NC(=O)N1C(=O)C2C(C1=O)C1C=C(CCCO)C2C(c2cccs2)N1Cc1cccc(OC(F)(F)F)c1` (stereo not given), the z-score in [1] is -0.19 (inactive); in assay [3], 8.85 (active); in [4], 1.42 (inactive); in assay [5] it was -0.569 (inactive); in assay [6], 0.872 (inactive); in assay [7], 0.323. In addition, the z-score in assay [8] was 2.15 (inactive); in assay [9], 0.0752 (inactive); in [10] it was -1.12. This compound had a composite z-score in assay [2] of 0.135.
Consider `CCCC[C@@H]1C[C@H]1[C@@H](NC(=O)c1cccs1)c1ccc(C(F)(F)F)cc1`, for which the z-score in [1] is -2.61 (inactive); in [3], 1.5 (inactive); in [4], 0.987 (inactive); in assay [5], 0.247 (inactive); in [6], 0.592 (inactive); in assay [7] it was -0.79. Moreover, the values for the z-score in assay [8], in assay [9] and in [10] were -0.934 (inactive), -2.08 (inactive) and -0.948, respectively. The composite z-score in assay [2] was 0.101.
With `CC(C)[Si](C#C[Si](C(C)C)(C(C)C)C(C)C)(O[C@H](C)c1cn([C@H](CO)Cc2ccccc2)nn1)C(C)C`, the z-score in assay [1] was 2.09 (inactive); in assay [3], 0.532 (inactive); in [4], 0.655 (inactive); in [5], -0.116 (inactive); in [6] it was 0.359 (inactive); in assay [7] it was 0.479. The z-score in [8] was -1.96 (inactive); in [9] it was 0.188 (inactive); in assay [10] it was 0.0884. For the same compound, the composite z-score in [2] was -0.212.
For `COC(=O)[C@@]1(Cc2ccccc2)[C@H]2c3cc(C(=O)N(C)C)n(Cc4c(CO)[nH]cc(C)c4=O)c3C[C@H]2CN1C(=O)c1ccccc1`, the z-score in [1] was -1.16 (inactive); in assay [3], 0.758 (inactive); in assay [4], -0.16 (inactive); in assay [5], 0.338 (inactive); in assay [6], 0.248 (inactive); in [7] it was -0.482. In addition, the z-score in assay [8] is 0.495 (inactive); in assay [9] it was 0.334 (inactive); in [10], -1.91. In assay [2], this compound displayed a composite z-score of 0.0004.
In the case of `O=C1OCCC=C[C@H]2OC34C=CCN(Cn5nnc6ccccc65)C(=O)[C@H]3N(CCCCCCO)C(=O)[C@@H]4C12` (stereo not given in full), the z-score is -0.051 (inactive) in assay [1]; 0.987 (inactive) in assay [3]; 1.02 (inactive) in assay [4]; 0.946 (inactive) in assay [5]; 0.748 (inactive) in assay [6]; 0.916 in assay [7]. Further, the z-score in [8] was 0.94 (inactive); in [9] it was -0.201 (inactive); in [10] it was 2.2. Further, the composite z-score in [2] is -0.81.
In the case of `COCCOC(=O)N1C(=O)[C@@]2(c3cc(C#CC4=CCCCC4)ccc31)[C@H](c1ccc(OCCO)cc1)N1[C@H](c3ccccc3)[C@H](c3ccccc3)OC(=O)[C@H]1[C@@H]2C(=O)NC[C@H](O)c1ccccc1`, the z-score in [1] was -0.149 (inactive); in [3] it was 2.35 (inactive); in assay [4], 1.31 (inactive); in [5], -0.352 (inactive); in [6] it was 0.482 (inactive); in assay [7], 0.245. Further, the z-score in assay [8] is 1.36 (inactive); in assay [9], 0.849 (inactive); in assay [10], 1.44. In assay [2], this compound had a composite z-score of 1.43.
